Screens from PubChem.
Shown are actives, neighbours in structure and some others; about 19% of the full set was active somewhere.
KB-V1 MDR tox: KB-V1 MDR subline cytotoxicity; hit rate 3.4% among 400,000; KB-V1 MDR cells viability, CellTiter-Glo, 72 h; Potency, µM (top dose mostly 46.1 µM), most hits filed as cytotoxic; note: nearly all actives have a fitted effect of over 60% in size
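Cytotoxicity via CellTiter-Glo luminescence after 72 h compound exposure at 37 degrees C. Cells: drug-selected KB-V1 line, DMEM phenol-red free plus 10% FBS. Compounds tested at multiple concentrations; normalized data fitted to concentration-effect curves.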
KB-3-1 tox: kills parental KB-3-1 adenocarcinoma cells; hit rate 1.4% among 400,000; Potency, µM (doses to about 46.1 µM), most hits filed as cytotoxic; KB-3-1 viability, CellTiter-Glo ATP luminescence, 72 h; note: nearly all actives have a fitted effect of over 60% in size
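KB-3-1 cells, DMEM (no phenol red) + 10% FBS; compound by pin transfer, 72 h, 37 °C. Readout: CellTiter-Glo luminescence after 10 min. Data normalized, curve-fitted.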
TDP1 cell CPT: DT40-hTDP1 cell growth loss with CPT; chicken DT40 Tdp1-/-;hTDP1 cells + 20 nM CPT, ATP luminescence, 48 h; Potency, µM (titrated, usually from 46.2 µM), for the others: at the top dose activity change, negative = growth inhibition, usual class: inhibitors; hit rate 12% among 420,000; note: nearly all actives have a fitted effect of over 55% in size
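Chicken DT40 Tdp1-/- cells complemented with human TDP1, 400 cells/well, exposed to compounds plus 20 nM camptothecin for at least 48 h at 37 C; viability read as ATP content by CellTiter-Glo luminescence.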
DT40 TDP1 no CPT: qHTS for Inhibitors of human tyrosyl-DNA phosphodiesterase 1 (TDP1): qHTS in cells in absence of CPT; DT40 Tdp1-/- hTDP1 cells, no CPT, ATP luminescence, 48 h; Potency, µM (doses to about 46.2 µM), without a hit: top-dose activity change, negative = growth inhibition, usual class: inhibitors; hit rate 15% among 420,000; note: nearly all actives have a fitted effect of over 55% in size
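No-CPT arm: Tdp1-/-;hTDP1 DT40 cells (400/well) plus compounds, incubated ≥48 hr at 37 °C. Readout CellTiter-Glo luminescence.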
HT1080 IDH1KD tx: HT-1080 IDH1 knockdown cell toxicity (counter line); HT-1080 IDH1 knockdown viability, ATP luminescence, 48 h; Potency, µM (doses to about 46.1 µM), for inactives: at the top dose activity, negative = toxicity, most hits filed as cytotoxic; hit rate 2% among 360,000; AID 686971;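 note: 0% = DMSO wells and -100% = cell-free medium wells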
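After a 2 h attachment period, IDH1KD HT-1080 cells took pin-transferred compound for 48 h at 37 °C; ATP-based luminescence after 10 min room-temperature reagent incubation reported viability.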
HT1080NT lethal: kills 2HG-producing HT-1080-NT fibrosarcoma cells; HT-1080-NT fibrosarcoma viability, CellTiter-Glo ATP luminescence, 48 h; Potency, µM (top dose mostly 46.1 µM), without a hit: at the top dose activity, negative = less viability, hits mostly cytotoxic; hit rate 1.6% among 360,000; AID 686970;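 note: NT is the 2HG producing partner of a matched IDH1 knockdown line; 0% = DMSO-treated cells and -100% = media-only wells without cells; nearly all actives have a fitted effect of over 55% in size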
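Compounds were tested in concentration-response format on HT-1080-NT cells for 48 hours at 37 degrees C. Cell viability came from CellTiter-Glo luminescence; curves were classified by r2, response magnitude and activity.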
* = called active by the depositor; i = inactive; ? = inconclusive; . = not tested or not shown; [ ] = remark or other dose. Calls come from the whole dose curve; as a rule, active = well fitted curve in the direction sought with a large enough effect; inconclusive = small, poorly fitted or top-dose-only effect, or another doubt; inactive = no such curve, though single readings can be large; an effect the other way counts as inactive or inconclusive. Unless noted, % is set by controls: 0 for no effect and ±100 for the full control effect; potency is the fitted concentration of half-maximal effect.

SMILES	KB-V1 MDR tox	KB-3-1 tox	TDP1 cell CPT	DT40 TDP1 no CPT	HT1080 IDH1KD tx	HT1080NT lethal
Cc1ccccc1NCc1nc2ccccc2n1CCOc1ccccc1	?	14.6µM*	?	?	.	.
Cc1ccc(C(=O)N(CCc2ccccc2)Cc2ccccc2)cc1S(=O)(=O)N1CCOCC1	?	?	14.6µM*	23.1µM*	-5.1%	-23.1%
Cc1[nH]c2ccccc2c1C(O)CN1CCC2(CC1)OCCO2 (stereo not drawn)	i	i	?	16.4µM*	3.4%	-2.8%
CC(C(=O)NCc1ccc(Cl)cc1)n1ccc2cc(S(=O)(=O)N3CCCCCC3)ccc21 (stereo not drawn)	?	?	?	18.4µM*	.	.
COCCCNc1ncnc2c1c(-c1ccccc1)cn2-c1ccc(C)c(Cl)c1	.	.	18.4µM*	?	.	.
CCOCCCNC(=O)Cn1nc(C)n2c(cc3cc(C)ccc32)c1=O	.	.	0.5%	-9.0%	.	.
CCOC(=O)c1sc(NC(C)=O)cc1C	i	i	-28.5%	1.0%	3.3%	0.2%
CC1CCN(c2nn3c(=O)c(C(=O)NCc4ccc(Cl)cc4)cnc3s2)CC1	i	i	-6.4%	3.7%	.	.
Cc1cc(C)cc(-n2nnc(C(=O)NCc3ccc4c(c3)OCO4)c2N)c1	8.2µM*	i	2.6%	-14.9%	4.7%	8.4%
Cc1ccc(S(=O)(=O)c2cc3c(=O)n4ccccc4nc3n(Cc3ccco3)c2=N)cc1	8.2µM*	i	?	?	?	?
OC(CNCCC(c1ccccc1)c1ccccc1)COc1ccccc1 (stereo not drawn)	?	i	13µM*	13µM*	23.1µM*	?
Cn1c(-c2ccccc2)cc(=O)cc1-c1ccccc1	i	i	-7.7%	-18.5%	-1.6%	-0.2%
COc1cc(C(=O)N/N=C(\Cc2ncc[nH]2)c2ccccc2)cc(OC)c1OC	?	?	2.06µM*	5.17µM*	4.61µM*	9.2µM*
Cc1ccc(C)c(N2CCN(C(=O)c3ccc(N4CCOCC4)c([N+](=O)[O-])c3)CC2)c1	i	i	?	16.4µM*	-24.3%	?
CC1CCCCN1C(=O)CSc1nnc(-c2ccc(Cl)s2)o1 (stereo not drawn)	i	i	?	29.1µM*	-0.3%	-2.9%
CCCCN(C)c1c(C)nc2ccc(C(=O)NC3CCN(C)CC3)cn12	i	i	?	?	-8.2%	?
CCOC(=O)c1c(C)[nH]c(C)c1C(=O)COC(=O)COc1ccc(Cl)c(C)c1	?	i	1.4%	4.7%	9.2%	2.2%
COc1cc(/C=C2\SC(N)=NC2=O)ccc1OCC(=O)Nc1ccccc1C	i	i	?	9.2µM*	?	?
Cc1ccc2cc(CN(Cc3ccco3)C(=S)NCC3CCCO3)c(=O)[nH]c2c1C (stereo not drawn)	4.11µM*	i	18.4µM*	25.9µM*	6.8%	5.0%
CC1CCN(C(=O)CSc2nc(N)c3c4c(sc3n2)CN(C)CC4)CC1	i	i	?	20.6µM*	1.5%	2.3%
CCCCSCCCNC(=O)C1CCC(CNS(=O)(=O)c2ccccc2)CC1 (stereo not drawn)	?	i	16.4µM*	?	-15.1%	-2.0%
Nc1nonc1-n1nnc(C(=O)N/N=C/c2cccc(Cl)c2Cl)c1CN1CCCC1	i	i	8.2µM*	14.6µM*	1.6%	-0.2%
COc1cc(-c2coc3cc(OC)c(OC)c(OC)c3c2=O)cc(OC)c1OC	.	.	-2.1%	-12.3%	.	.
C#CCOc1ccccc1/C=N/NC(=O)c1ccccc1OCc1ccccc1	i	i	?	20.6µM*	-23.6%	-19.1%
CCOC(=O)c1sc(NC(=O)C2CCC2)cc1C	i	i	-9.5%	20.6µM*	-1.1%	-1.0%
SMILES	KB-V1 MDR tox	KB-3-1 tox	TDP1 cell CPT	DT40 TDP1 no CPT	HT1080 IDH1KD tx	HT1080NT lethal
O=C(Nc1ccccc1)C1=C(Nc2ccccc2)CSC1	?	i	-21.0%	-10.6%	3.0%	3.7%
CCCCN1C(=O)C(CC(=O)NCCCCc2ccccc2)CC(C(=O)N2CCCCCC2)=C1C (stereo not drawn)	?	i	18.4µM*	18.4µM*	9.7%	2.8%
O=C(CCc1nnc2n(Cc3ccccc3Cl)c(=O)c3ccccc3n12)Nc1ccc(F)cc1	.	.	5.8µM*	5.17µM*	.	.
N#CCCn1c(=O)cnc2cnc(Oc3ccccc3)nc21	.	.	-6.3%	-1.0%	.	.
COc1ccc2[nH]c(C)cc2c1	i	i	1.2%	4.4%	.	.
COC(=O)c1sc(-c2ccccc2)cc1NC(=O)Nc1ccc(F)cc1	i	i	?	?	.	.
CC1=C(c2ccc(C)c(C)c2)S(=O)(=O)N=C1N1CCC(C(=O)N2CCC(C(N)=O)CC2)CC1	i	i	3.5%	6.7%	.	.
CCCCc1c(-c2ccccc2OC)ncn1CCc1ccc(Cl)cc1	11.6µM*	?	?	20.6µM*	?	?
COc1ccc(NC2=C(NCCO)C(=O)c3ccccc3C2=O)cc1	20.6µM*	?	11.6µM*	14.6µM*	8.2µM*	13µM*
CCOC(=O)C1=C(CN2CCCCCC2)NC(=O)NC1c1ccc2c(c1)OCO2 (stereo not drawn)	?	i	-25.0%	?	7.5%	17.7%
Cc1cc(C)n(-c2ccc(C(=O)NCC3Cc4cc(-c5cnccn5)ccc4O3)cc2)n1 (stereo not drawn)	.	.	-10.5%[9.04 µM]	-27.3%	.	.
Cc1ccc(S(=O)(=O)N2CCCCC2)cc1NC(=O)Cn1c(=O)cnc2ccccc21	?	i	-22.4%	?	2.3%	0.2%
O=C(CNC(=O)C12CC3CC(CC(C3)C1)C2)OCc1ccc(F)cc1Cl	i	i	6.3%	13.8%	12.4%	11.3%
CC(=O)OCC(=O)[C@@]1(O)CCC2C3CC(C)C4=CC(=O)C=CC4(C)C3C(O)CC21C (stereo partly drawn)	.	.	-17.1%	-19.9%	.	.
